Test results published in paper PMC11574364.

Legend:
Experiment in all cases: protein domain microarray probed with biotinylated miRNA; Domain array: 20 mM Tris-HCl pH 7.4, 200 mM KCl, 0.2 mM EDTA, 0.05% NP40, 2 ug/ul heparin, overnight 4 C. ORF array: PBS pH 7.0 with RNase inhibitor, 100 ng RNA; high values mean tight binding
Details in all cases: ssRNA
hnRNP-D0 = hnRNP-D0 (Homo sapiens, UniProt Q14103)
PABPC1L = PABPC1L (Homo sapiens, UniProt Q4VXU2)
NCL = NCL (Homo sapiens, UniProt P19338)
PABPN1 = target: T1, PABPN1 (Homo sapiens, UniProt Q86U42)
T1 sequence: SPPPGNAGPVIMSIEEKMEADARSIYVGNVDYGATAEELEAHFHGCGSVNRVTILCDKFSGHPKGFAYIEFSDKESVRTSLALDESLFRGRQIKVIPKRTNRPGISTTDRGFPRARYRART

CNOT4 = target: T2, CNOT4 (Homo sapiens, UniProt O95628)
T2 sequence: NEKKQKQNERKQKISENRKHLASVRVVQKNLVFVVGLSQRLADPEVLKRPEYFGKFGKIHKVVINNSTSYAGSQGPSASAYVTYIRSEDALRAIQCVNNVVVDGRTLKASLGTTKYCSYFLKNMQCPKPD

CSTF2 = target: T3, CSTF2 (Homo sapiens, UniProt P33240)
T3 sequence: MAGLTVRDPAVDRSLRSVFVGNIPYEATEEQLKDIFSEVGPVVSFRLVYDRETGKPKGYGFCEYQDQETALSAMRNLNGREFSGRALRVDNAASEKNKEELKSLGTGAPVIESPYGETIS

DRBP1(3-4) = target: T4, DRBP1(3-4) (Homo sapiens, UniProt Q8IUH3)
T4 sequence: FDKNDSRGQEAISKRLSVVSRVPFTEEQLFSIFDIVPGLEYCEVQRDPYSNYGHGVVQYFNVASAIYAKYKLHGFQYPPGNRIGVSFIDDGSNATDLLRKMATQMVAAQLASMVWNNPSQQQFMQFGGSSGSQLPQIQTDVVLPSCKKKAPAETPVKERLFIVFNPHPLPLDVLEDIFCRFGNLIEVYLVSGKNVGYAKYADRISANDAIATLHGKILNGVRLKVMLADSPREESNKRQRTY

hnRNP-A/B = hnRNP-A/B (Homo sapiens, UniProt Q99729)
CPSF7 = target: T5, CPSF7 (Homo sapiens, UniProt Q8N684)
T5 sequence: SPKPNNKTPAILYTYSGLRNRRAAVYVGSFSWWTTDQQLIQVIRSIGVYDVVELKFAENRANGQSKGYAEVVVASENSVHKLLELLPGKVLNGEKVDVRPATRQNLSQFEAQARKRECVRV

HNRNPA1L2 = HNRNPA1L2 (Homo sapiens, UniProt Q32P51)
DAZ4 = target: T6, DAZ4 (Homo sapiens, UniProt Q86SG3)
T6 sequence: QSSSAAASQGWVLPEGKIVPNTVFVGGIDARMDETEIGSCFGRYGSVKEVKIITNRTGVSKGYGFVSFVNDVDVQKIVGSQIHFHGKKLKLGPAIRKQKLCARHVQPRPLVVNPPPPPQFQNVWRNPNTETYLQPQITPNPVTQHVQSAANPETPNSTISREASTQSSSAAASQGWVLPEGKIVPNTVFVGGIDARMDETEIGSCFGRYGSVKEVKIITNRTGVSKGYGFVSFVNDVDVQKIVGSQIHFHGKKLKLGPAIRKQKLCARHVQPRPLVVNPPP

hnRNP-M(1-2) = target: T7, hnRNP-M(1-2) (Homo sapiens, UniProt P52272)
T7 sequence: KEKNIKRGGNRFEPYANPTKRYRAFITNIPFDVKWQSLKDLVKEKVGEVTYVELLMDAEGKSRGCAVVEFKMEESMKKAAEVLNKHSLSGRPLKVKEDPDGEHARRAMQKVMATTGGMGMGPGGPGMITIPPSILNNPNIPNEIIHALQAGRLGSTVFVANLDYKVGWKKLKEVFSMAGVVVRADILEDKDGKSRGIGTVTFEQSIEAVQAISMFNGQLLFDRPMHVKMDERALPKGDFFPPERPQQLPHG

hnRNP-A3 = hnRNP-A3 (Homo sapiens, UniProt P51991)
LARP7(2) = target: T8, LARP7(2) (Homo sapiens, UniProt Q4G0J3)
T8 sequence: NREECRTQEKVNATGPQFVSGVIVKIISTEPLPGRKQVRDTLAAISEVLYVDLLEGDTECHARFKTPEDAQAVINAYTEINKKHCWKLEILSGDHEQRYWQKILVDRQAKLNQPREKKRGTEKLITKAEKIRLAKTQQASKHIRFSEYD

hnRNP-A1 = hnRNP-A1 (Homo sapiens, UniProt P09651)
eIF3-delta = eIF3-delta (Homo sapiens, UniProt O75821)
hnRNP-R = target: T9, hnRNP-R (Homo sapiens, UniProt O43390)
T9 sequence: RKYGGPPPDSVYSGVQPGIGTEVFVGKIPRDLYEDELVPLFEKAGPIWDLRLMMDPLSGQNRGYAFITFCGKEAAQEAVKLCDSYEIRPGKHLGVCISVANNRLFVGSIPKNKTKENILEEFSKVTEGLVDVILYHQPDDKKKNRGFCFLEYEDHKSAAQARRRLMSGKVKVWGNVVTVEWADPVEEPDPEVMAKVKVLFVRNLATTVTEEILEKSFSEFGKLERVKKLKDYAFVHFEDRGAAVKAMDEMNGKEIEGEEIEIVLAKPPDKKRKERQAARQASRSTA

LKAP = target: T10, LKAP (Homo sapiens, UniProt Q9Y4F3)
T10 sequence: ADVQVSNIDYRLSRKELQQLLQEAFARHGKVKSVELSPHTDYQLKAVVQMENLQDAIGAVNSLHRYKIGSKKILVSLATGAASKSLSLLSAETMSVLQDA

DAZ1 = target: T11, DAZ1 (Homo sapiens, UniProt Q9NQZ3)
T11 sequence: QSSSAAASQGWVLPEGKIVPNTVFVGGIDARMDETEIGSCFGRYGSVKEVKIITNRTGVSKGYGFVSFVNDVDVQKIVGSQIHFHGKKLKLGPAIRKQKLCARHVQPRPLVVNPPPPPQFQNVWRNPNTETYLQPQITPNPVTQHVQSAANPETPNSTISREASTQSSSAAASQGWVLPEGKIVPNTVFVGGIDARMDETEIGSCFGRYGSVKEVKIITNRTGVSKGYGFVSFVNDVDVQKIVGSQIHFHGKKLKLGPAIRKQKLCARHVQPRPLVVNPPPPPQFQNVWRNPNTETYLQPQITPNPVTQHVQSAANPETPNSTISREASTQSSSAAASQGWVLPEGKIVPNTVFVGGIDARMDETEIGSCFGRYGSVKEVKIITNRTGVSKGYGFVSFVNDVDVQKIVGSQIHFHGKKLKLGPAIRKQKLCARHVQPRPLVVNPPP

G3BP-1 = G3BP-1 (Homo sapiens, UniProt Q13283)
Sequence of G3BP-1 (Q13283 320-435): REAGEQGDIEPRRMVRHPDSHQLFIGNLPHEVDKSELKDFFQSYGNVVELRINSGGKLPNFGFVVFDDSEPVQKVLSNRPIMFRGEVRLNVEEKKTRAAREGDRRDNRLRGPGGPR

Sequence of eIF3-delta (O75821 220-320, stated change not applied): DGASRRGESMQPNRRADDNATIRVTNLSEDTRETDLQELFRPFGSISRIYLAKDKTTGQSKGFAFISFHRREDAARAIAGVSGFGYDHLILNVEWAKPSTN
Sequence of NCL (P19338 288-670): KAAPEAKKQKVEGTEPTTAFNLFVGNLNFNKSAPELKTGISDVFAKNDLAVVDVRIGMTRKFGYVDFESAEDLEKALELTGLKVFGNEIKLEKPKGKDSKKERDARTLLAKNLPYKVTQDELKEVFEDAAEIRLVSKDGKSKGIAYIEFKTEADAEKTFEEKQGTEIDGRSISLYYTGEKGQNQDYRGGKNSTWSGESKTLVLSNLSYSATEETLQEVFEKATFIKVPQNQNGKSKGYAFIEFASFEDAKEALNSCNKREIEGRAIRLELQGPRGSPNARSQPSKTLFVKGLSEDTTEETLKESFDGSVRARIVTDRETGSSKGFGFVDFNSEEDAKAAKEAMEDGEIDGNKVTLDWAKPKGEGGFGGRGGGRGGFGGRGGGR
Sequence of hnRNP-D0 (Q14103 80-280): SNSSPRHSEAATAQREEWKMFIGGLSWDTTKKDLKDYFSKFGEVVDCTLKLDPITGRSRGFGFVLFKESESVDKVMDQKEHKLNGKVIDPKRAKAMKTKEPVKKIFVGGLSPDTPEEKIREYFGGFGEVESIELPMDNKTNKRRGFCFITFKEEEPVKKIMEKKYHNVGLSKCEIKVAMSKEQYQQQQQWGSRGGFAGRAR
Sequence of PABPC1L (Q4VXU2 1-390): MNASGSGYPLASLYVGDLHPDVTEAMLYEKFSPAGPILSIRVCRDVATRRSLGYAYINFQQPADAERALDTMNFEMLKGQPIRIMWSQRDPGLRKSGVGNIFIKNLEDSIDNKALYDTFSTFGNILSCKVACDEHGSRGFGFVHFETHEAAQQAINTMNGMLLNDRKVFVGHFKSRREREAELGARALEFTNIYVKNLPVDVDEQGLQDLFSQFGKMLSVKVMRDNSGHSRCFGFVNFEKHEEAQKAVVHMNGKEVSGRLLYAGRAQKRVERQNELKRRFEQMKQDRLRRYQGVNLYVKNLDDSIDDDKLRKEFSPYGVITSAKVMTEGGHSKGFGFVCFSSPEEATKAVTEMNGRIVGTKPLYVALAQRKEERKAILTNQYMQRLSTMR
Sequence of hnRNP-A/B (Q99729 50-250): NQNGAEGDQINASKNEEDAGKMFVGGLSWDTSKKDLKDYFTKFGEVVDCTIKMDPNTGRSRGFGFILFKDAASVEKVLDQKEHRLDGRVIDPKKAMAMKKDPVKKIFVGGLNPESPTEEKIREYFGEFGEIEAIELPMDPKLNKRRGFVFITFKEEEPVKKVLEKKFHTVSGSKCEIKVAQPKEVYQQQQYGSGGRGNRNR
Sequence of hnRNP-A3 (P51991 15-225): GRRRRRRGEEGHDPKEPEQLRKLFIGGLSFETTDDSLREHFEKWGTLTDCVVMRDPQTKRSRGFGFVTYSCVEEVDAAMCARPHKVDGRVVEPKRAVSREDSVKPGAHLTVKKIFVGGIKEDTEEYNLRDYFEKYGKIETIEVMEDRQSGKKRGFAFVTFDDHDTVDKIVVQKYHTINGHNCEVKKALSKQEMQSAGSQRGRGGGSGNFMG
Sequence of HNRNPA1L2 (Q32P51 1-205): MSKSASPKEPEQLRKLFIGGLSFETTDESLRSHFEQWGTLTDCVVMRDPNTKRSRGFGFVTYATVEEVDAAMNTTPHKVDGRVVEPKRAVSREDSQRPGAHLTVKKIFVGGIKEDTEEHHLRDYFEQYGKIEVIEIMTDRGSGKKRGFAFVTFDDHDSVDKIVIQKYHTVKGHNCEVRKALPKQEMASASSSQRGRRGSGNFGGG
Sequence of hnRNP-A1 (P09651 1-205): as the sequence (Q32P51 1-205) above, with A5E, T74A, T75R, K171N, P182S, R197S counted along it

Sequence | binding signal (hnRNP-D0) [fluorescence intensity] | binding signal (PABPC1L) [fluorescence intensity] | binding signal (NCL) [fluorescence intensity] | binding signal (PABPN1) [fluorescence intensity] | binding signal (CNOT4) [fluorescence intensity] | binding signal (CSTF2) [fluorescence intensity] | binding signal (DRBP1(3-4)) [fluorescence intensity] | binding signal (hnRNP-A/B) [fluorescence intensity] | binding signal (CPSF7) [fluorescence intensity] | binding signal (HNRNPA1L2) [fluorescence intensity] | binding signal (DAZ4) [fluorescence intensity] | binding signal (hnRNP-M(1-2)) [fluorescence intensity] | binding signal (hnRNP-A3) [fluorescence intensity] | binding signal (LARP7(2)) [fluorescence intensity] | binding signal (hnRNP-A1) [fluorescence intensity] | binding signal (eIF3-delta) [fluorescence intensity] | binding signal (hnRNP-R) [fluorescence intensity] | binding signal (LKAP) [fluorescence intensity] | binding signal (DAZ1) [fluorescence intensity] | binding signal (G3BP-1) [fluorescence intensity]
AGAGGUAGUAGGUUGCAUAGUU | 1690 ± 40.2 | 1740 ± 116 | 3640 ± 50 | 3510 ± 43.1 | 230 ± 7.35 | 1640 ± 152 | 63.1 ± 5.42 | 1830 ± 93.1 | 48.3 ± 8.88 | 630 ± 43.3 | 934 ± 29.1 | 1710 ± 32.8 | 2440 ± 28.8 | 400 ± 39.4 | 62.9 ± 11.7 | 231 ± 8.61 | 362 ± 6.89 | 41.4 ± 3.31 | 814 ± 10.2 | 1220 ± 45.7
CAGUGCAAUGAUGAAAGGGCAU | 338 ± 13.6 | 990.7 ± 2.47 | 2833 ± 25.8 | 2170 ± 30.4 | 235.49 ± 0.198 | 484 ± 5.24 | 77 ± 15.6 | 1111 ± 3.46 | 47.8 ± 6.69 | 236 ± 20 | 178.74 ± 0.0495 | 946.9 ± 2.02 | 1370 ± 25 | 288 ± 8.61 | 40.7 ± 3.35 | 113 ± 14 | 113 ± 6.25 | 37.5 ± 1.56 | 153 ± 10.6 | 1860 ± 70.5
UAGCUUAUCAGACUGAUGUUGA | 106 ± 5.55 | 126 ± 31.5 | 1820 ± 62.5 | 329 ± 38.4 | 35.05 ± 0.099 | 142 ± 42.3 |  | 108 ± 7.62 |  |  | 570 ± 34.9 | 584 ± 19 | 80.5 ± 23 | 66.2 ± 4.35 |  | 20.5 ± 2.47 |  |  | 550 ± 15.3 | 219 ± 29.7
